High-throughput results as filed in PubChem.
Rows were chosen to be rich in hits. Some 2.9% of all compounds tested hit in one or more screens of this group.
Shn3 inh set2 – reduces Shn3 3'UTR luciferase signal in osteoblasts. AID 588674. inhibition, % at 12.5 µM. hit rate 0.52% among 360,000. Clone20 osteoblast Shn3 3'UTR firefly luciferase, 24 h;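 active = mean inhibition of at least 75% with every replicate also reaching 75%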
CF NFkB inh – inhibitors of cystic fibrosis induced NF-kB. KKLEB NF-kB-GFP reporter, PAF-induced, GFP fluorescence overnight. inhibition, % at 5 µM. hit rate 0.86% among 360,000;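 active = at least 50% inhibition at 5 µM, scaled per plate between neutral and stimulator controls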;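 also: PAF is a Pseudomonas aeruginosa culture filtrate used as stimulus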
KKLEB tox – CF airway cell cytotoxicity counter-screen; KKLEB CF airway cells viability, ATPlite luminescence, overnight; active compounds read low; cells stimulated with P. aeruginosa culture filtrate; activity change (cytotoxicity), % at 5 µM; hit rate 0.36% among 360,000;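 active = corrected activity change at or below -50% at 5 µM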
HIF-2a inh – HIF-2a inhibition; inhibition, % at 18.8 µM; hit rate 0.72% among 360,000; 786-0 RCC cells HIF-2a reporter, luciferase luminescence, overnight;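 active = inhibition of the luminescence signal of 40% or more relative to plate controls, in a single-dose primary screen at 18.75 µM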
EBV LMP1 NFkB – inhibitors of Epstein-Barr LMP1-induced NF-kappaB reporter | inhibition, % at 12.5 µM | hit rate 0.69% among 350,000 | LMP1-induced NF-kappaB luciferase reporter cells, luminescence; in the data active = inhibition above about 41%
Peg3 prom inh – reduces Peg3 promoter-driven luciferase expression in HeLa; HeLa PEG-Prom luciferase reporter, luminescence, overnight; inhibition, % at 20 µM; hit rate 1.7% among 360,000; AID 588405;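 active = inhibition of at least 50% at 20 µM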
CF NFkB inh conf – CF NF-kB inhibition confirmation, single concentration. shares compounds with CF NFkB inh. KKLEB CF airway cells, PAF-induced NF-kB-GFP fluorescence, overnight. inhibition, % at 5 µM. hit rate 64% among 1,300; in the data active = inhibition above about 40%;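 also: stimulus PAF is a Pseudomonas aeruginosa filtrate and not platelet activating factor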
Large screens that a line does not name were inactive (follow-up assays come after a bar, where shown); ! = a repeat was not active.

Cc1ccc(C(=O)OCC(=O)NCc2ccco2)cc1	none
CC(=O)c1cccc(NC(=O)Nc2cccnc2)c1	CF NFkB inh 57 | CF NFkB inh conf 77
COc1ccc(-c2cc(N)n(CCC#N)n2)c(OC)c1	none
CCOc1cccc(Cc2c[nH]c(=O)[nH]c2=O)c1	none
C/C(=C\c1ccc(N)cc1)c1nc2ccccc2[nH]1	none
Nc1nc2ncccn2c1-c1ccc(F)c(F)c1	none (no result: Shn3 inh set2, CF NFkB inh, KKLEB tox, EBV LMP1 NFkB, Peg3 prom inh)
COc1cccc(/C=C2/SC(=S)N(CCC(=O)N3CCOCC3)C2=O)c1	none
COc1cc2oc(=O)cc(-c3ccc(-c4ccc(N(C)C)cc4)cc3)c2c(OC)c1OC	CF NFkB inh 52, EBV LMP1 NFkB 42 | CF NFkB inh conf 66
CC1(C)OC2CC3C4CCC5=CC(=O)C=CC5(C)C4(F)C(O)CC3(C)C2(C(=O)CO)O1 (stereo unspecified)	CF NFkB inh 66.6 (no result: EBV LMP1 NFkB) | CF NFkB inh conf inactive
O=C(Nc1cc([N+](=O)[O-])ccc1C(=O)Nc1cccnc1)c1ccccc1	none
O=C(Nc1ccc([N+](=O)[O-])cc1)Nc1ccc(Cl)cc1F	CF NFkB inh 52 | CF NFkB inh conf 46
C[C@@H]1C[C@H]2[C@@H]3CCC4=CC(=O)C=C[C@]4(C)[C@@]3(F)[C@@H](O)C[C@]2(C)[C@@]1(O)C(=O)CO	CF NFkB inh 70.6 | CF NFkB inh conf inactive
COC(=O)c1cc(S(=O)(=O)N2CCN(Cc3ccccc3)CC2)c[nH]1	none
Oc1ccccc1C1CC(c2cccs2)=NC(c2ccc(Cl)cc2)N1 (stereo unspecified)	CF NFkB inh 65 | CF NFkB inh conf inactive
Cc1ccc(C(=O)N/C(=C\c2ccco2)C(=O)N2CCOCC2)cc1C	none
Cc1cc(C(=O)CN2c3cccc4cccc(c34)S2(=O)=O)c(C)n1C	none
COc1ccc2nc(Nc3nc(CSc4nc5ccccc5[nH]4)cc(=O)[nH]3)nc(C)c2c1	CF NFkB inh 103, Peg3 prom inh 98 | CF NFkB inh conf 101
COc1ccccc1NC(=O)NNC(=O)c1ccc2ccccc2c1O	none
CCOc1cc(C)c(S(=O)(=O)NCCCn2ccnc2)cc1C	none
CC(C)(C)C1CCc2sc(-c3nnc(CCl)o3)cc2C1 (stereo unspecified)	none
Cc1ccc(Sc2cc(C(=O)NCCN(C)C)c3ccccc3n2)cc1	none
COc1ccc(C2CC(c3ccccc3)=NN2C(=O)COC(=O)c2ccc(S(C)(=O)=O)cc2)cc1 (stereo unspecified)	CF NFkB inh 55 | CF NFkB inh conf 46
Nc1nc(-c2ccccc2)nc(-c2ccccc2O)n1	CF NFkB inh 57 | CF NFkB inh conf inactive
COCCNC(=O)/C(C#N)=C/c1c(N2CC(C)OC(C)C2)nc2ccccn2c1=O (stereo unspecified)	none
ON=C1c2ccccc2-c2cc(Br)ccc21	CF NFkB inh 78 | CF NFkB inh conf 73
COC(=O)[C@H]1C[C@@]2(O)CN(S(=O)(=O)c3ccc(C)cc3)C[C@@]2(OC(=O)NCc2ccco2)C[C@H]1C(=O)OC	none
Oc1ccccc1N1CCN(CC(O)COC2CCCc3ccccc32)CC1 (stereo unspecified)	none
CCCC(=O)OCC(=O)c1[nH]c(C)c(C(C)=O)c1C	none
Cc1ccc(/C=N/Nc2ccc3ccccc3n2)o1	none
c1cc(-c2cnc3cccnn23)c2cccnc2c1	CF NFkB inh 75.2 (no result: EBV LMP1 NFkB) | CF NFkB inh conf 51.1
O=c1oc2ccc(Br)cc2cc1S(=O)(=O)c1ccc(F)cc1	CF NFkB inh 58.3, Peg3 prom inh 50.5 | CF NFkB inh conf inactive
c1cc2[nH]snc2c2nc(C3CC3)nc12	CF NFkB inh 74 | CF NFkB inh conf 68
Cc1c(CC(=O)N[C@@H](CCCNC(N)=O)C(=O)O)c(=O)oc2cc3oc4c(c3cc12)CCCC4	none
CC(C)(C)n1nnnc1C(c1cccnc1)N1CCN(c2cccc(C(F)(F)F)c2)CC1 (stereo unspecified)	none
CC(C)CCNC(=S)Nc1ccccn1	none
NNC(=O)c1[nH]c2ccc([N+](=O)[O-])cc2c1-c1ccccc1	none
CCOC(=O)c1ccccc1NC(=O)COC(=O)CCCOc1ccccc1	none
Cn1c(SCC(=O)N2c3ccccc3Sc3ccccc32)nc2ccccc21	none
COc1cccc(NC(=O)Nc2nnc(CC(=O)Nc3ccccc3)s2)c1	CF NFkB inh 57 | CF NFkB inh conf 72
O=[N+]([O-])c1ccc2ncnc(Nc3ccc4c(c3)OCCO4)c2c1	CF NFkB inh 65 | CF NFkB inh conf inactive
Cc1ccc(C(=O)CC(=O)c2ccc(C)cc2O)cc1	none
O=C(O)CSc1nnc(COc2cccc3ccccc23)n1Cc1ccccc1	none
CC1CCC(NC(=O)c2ccc(COc3ccccc3)o2)CC1 (stereo unspecified)	none
COCCn1c(SCC(=O)N2CCCc3ccccc32)nc2c(c1=O)SC(C)C2 (stereo unspecified)	none
CCOC(=O)c1c(NC(=O)CN2C(=O)NC3(CCCCC3C)C2=O)sc(C)c1CC (stereo unspecified)	none
O=C(Nc1ccccc1)c1cc2ccccc2c(=O)s1	CF NFkB inh 62 | CF NFkB inh conf 68
C[C@@]12C(=O)N(Cc3ccc(F)cc3)CC(=O)N1[C@H]1c3cc(Cl)ccc3OC[C@@H]1[C@@H]2c1ccccc1	none
CCN1CCN(Cc2ccc(NC(=O)c3ccc(C)c(NC(=O)c4cccc5[nH]ccc45)c3)cc2C(F)(F)F)CC1	CF NFkB inh 54.4!, EBV LMP1 NFkB 61.7 | CF NFkB inh conf 49.3
CCSc1nsc(NC(=O)Nc2cccc(OC)c2)n1	CF NFkB inh 70 | CF NFkB inh conf 53
NS(=O)(=O)c1ccc(CCNc2nn3c(-c4cccc(OC(F)(F)F)c4)cnc3s2)cc1	CF NFkB inh 53, Peg3 prom inh 102 (no result: EBV LMP1 NFkB) | CF NFkB inh conf 70
COc1ccc(C2=Nn3c(nnc3-c3ccccc3OC)SC2)cc1OC1CCOC1 (stereo unspecified)	CF NFkB inh 58.3 | CF NFkB inh conf 81.3
Cc1ccc(/C(=C\CN2CCCC2)c2ccccn2)cc1	CF NFkB inh 50.8 | CF NFkB inh conf inactive
Cc1cccc(C(=O)O/N=C(\N)Cc2ccc([N+](=O)[O-])cc2)c1	none
COc1ccc(S(=O)(=O)c2c(O)c3ccc(C(=O)Nc4ccccc4Cl)cc3[nH]c2=O)cc1	CF NFkB inh 75.7 | CF NFkB inh conf 69.3
O=C(NN=C1CCCCCC1)c1ccc2c(c1)OCO2	none
Cc1ccc(OCC(=O)NCCCNC(=O)c2ccccn2)cc1	none
O=C(Nc1ccc(F)cc1)Nc1nnc(COc2ccccc2F)s1	CF NFkB inh 58 | CF NFkB inh conf 44
COCOc1ccc(C=O)c(OCOC)c1	none
Cn1cccc1/C=C1\SC(=Nc2ccccc2)NC1=O	none
